Laboratory results from PubChem BioAssay AID623992 (NMMLSC, 2012).
Entries with a potency or affinity are not part of this list. Active and inactive are the calls of the source.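 Rule for the calls: active = compounds whose fitted half-maximal effective concentration for blocking dye efflux is below 100 µM; inactive = the rest.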

target: Benomyl/methotrexate resistance protein (Candida albicans) (UniProt P28873); test: Candida albicans Mdr1 pump blockade titration – singleplex, Cherry Pick2 set, dose response (AID 623992); conditions: S. cerevisiae AD/CaMDR1, Nile Red efflux, flow cytometry; series mostly up to 100 µM; efflux inhibition response: at the top concentration
Sequence (P28873 whole entry, looked up): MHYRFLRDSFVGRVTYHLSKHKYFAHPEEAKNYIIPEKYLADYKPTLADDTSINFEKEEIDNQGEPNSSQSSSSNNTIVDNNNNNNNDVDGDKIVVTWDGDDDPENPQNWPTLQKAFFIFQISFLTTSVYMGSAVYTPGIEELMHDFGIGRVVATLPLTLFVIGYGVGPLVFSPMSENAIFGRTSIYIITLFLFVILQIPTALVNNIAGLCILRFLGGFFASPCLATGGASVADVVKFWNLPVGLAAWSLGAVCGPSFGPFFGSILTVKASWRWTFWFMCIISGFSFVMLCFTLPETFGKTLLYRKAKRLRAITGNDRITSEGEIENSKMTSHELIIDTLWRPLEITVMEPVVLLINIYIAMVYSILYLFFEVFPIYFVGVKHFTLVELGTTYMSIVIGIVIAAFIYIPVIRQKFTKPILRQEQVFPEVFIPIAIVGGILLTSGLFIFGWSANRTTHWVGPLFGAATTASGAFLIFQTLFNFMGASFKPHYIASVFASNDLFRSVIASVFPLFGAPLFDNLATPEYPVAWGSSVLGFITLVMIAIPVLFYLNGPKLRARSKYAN

Efflux inhibition response, inactive:
Cc1ccc(C2CC(c3ccccc3)=NN2c2ccc(S(N)(=O)=O)cc2)cc1 (stereo unspecified) -2.43%, CC(C)C(=O)N1CCC2(CC1)Oc1ccc(F)cc1C(=O)C21CC(c2ccc(Cl)cc2)=NO1 (stereo unspecified) 133%, NS(=O)(=O)c1ccc(N2N=C(c3ccccc3)CC2c2ccccc2)cc1 (stereo unspecified) -1.41%, CC(C)C(=O)N1CCN(c2ccccc2NC(=O)c2ccc3c(c2)OCCO3)CC1 0.84%, O=C(Nc1ccccc1)C1=C[C@@H](c2ccc(Br)cc2)C[C@@H](OCCCCO)O1 -1.31%, O=C(C[n+]1cc(-c2ccc(Cl)cc2)n2c1CCC2)N1c2ccccc2Sc2ccccc21 -1.78%, COc1cc(OC)c2c(-c3ccccc3)cc(=O)oc2c1C(CCN1CCCC(C)C1)c1ccc(N(C)C)cc1 (stereo unspecified) -0.53%, O=C(C1CCCN(c2ncnc3c2nc2n3CCCCC2)C1)N1CCN(c2ccccc2)CC1 (stereo unspecified) -0.65%, COc1ccc(S(=O)(=O)N(C)C[C@H]2Oc3c(NC(=O)NC4CCCCC4)cccc3C(=O)N([C@H](C)CO)C[C@@H]2C)cc1 122%, CC(C)C(=O)N1CCC2(CC1)Oc1ccc(F)cc1C(=O)C21CC(c2ccccc2)=NO1 (stereo unspecified) 132%, Cc1ccc(N2CCN(C(=O)C3CCCN(c4ncnc5c4nc4n5CCCCC4)C3)CC2)c(C)c1 (stereo unspecified) -0.58%, CCc1ccc(C2=NN(c3ccc(S(N)(=O)=O)cc3)C(c3ccc(F)cc3)C2)cc1 (stereo unspecified) -1.79%, COc1ccc2c(c1)OC[C@H]1[C@H]2N2C(=O)c3ccc(C)cc3NC(=O)[C@@]2(C)[C@H]1c1ccccc1 46%, NC1=NC[C@@H](Cc2ccc(O)cc2)N1CCCCC1CCCCC1 -0.9%, COc1ccc(C(=O)OCCc2ccc(O)cc2)cc1 0.09%, COc1ccc(C2CC(c3cccc(OC)c3)=NN2c2ccc(S(N)(=O)=O)cc2)cc1 (stereo unspecified) -2.33%, COc1ccc(O)c(C(=O)c2cnc3c(c2)CN(C)C(=O)N3)c1 0.72%, C[C@@]12C(=O)Nc3ccc(Cl)cc3C(=O)N1[C@H]1c3cc(Cl)ccc3OC[C@@H]1[C@@H]2c1ccccc1 -0.59%, N#CC(C(=O)NCc1ccccc1)c1nc2ccccc2nc1N1CCCC1 (stereo unspecified) -0.29%, COc1ccc2nc(NC(=O)c3cccs3)sc2c1 -1.21%, COc1ccccc1C(=O)OCCc1ccccc1 -0.58%, O=C(NCCC1=CCCCC1)C1CCC(CNc2nc(=S)[nH]c3ccccc23)CC1 (stereo unspecified) 35.4%, O=C(NC1CCCc2c1cnn2-c1ccccc1F)c1ccccn1 (stereo unspecified) -0.97%, NS(=O)(=O)c1ccc(N2N=C(c3ccccc3)CC2c2cccc(Br)c2)cc1 (stereo unspecified) -2.03%, CCCCCc1cc(=O)oc2c(C(CCN3CCCC(C)C3)c3ccc(N(C)C)cc3)c(OC)cc(OC)c12 (stereo unspecified) -1.98%, COc1ccc(OC)c2sc(NC(=O)c3ccc(Br)s3)nc12 -0.25%, O=C(C1CCCN(c2ncnc3c2nc2n3CCCCC2)C1)N1CCN(c2ccccc2F)CC1 (stereo unspecified) -1.04%, Cc1ccc(C)c(N2CCN(C(=O)C3CCCN(c4ncnc5c4nc4n5CCCCC4)C3)CC2)c1 (stereo unspecified) -0.53%, COc1cccc(N2CCN(C(=O)C3CCCN(c4ncnc5c4nc4n5CCCCC4)C3)CC2)c1 (stereo unspecified) -0.35%, CCC(Cc1ccccc1)OC(=O)c1ccccc1C(=O)O (stereo unspecified) -0.8%

outcome, inactive:
CCCCN1Cc2cc(C(=O)c3cc(F)ccc3O)cnc2NC1=O
